From the supplement of paper PMC10849652
Of roughly 7,900 targets only a part is listed; those with a hit were picked by preference. About 0.6% of all pairs of compound and target were hits. Unmarked numbers belong to inactive results.

Compound: Cn1cncc1[C@@](N)(c1ccc(Cl)cc1)c1ccc2c(c1)c(-c1cccc(Cl)c1)cc(=O)n2C [tipifarnib]
Experiment: log2 fold change, soluble protein after heating vs DMSO (PISA); higher = thermal stabilisation; K562 cells, 10 uM, 30 min; active = over 0.2 and 3.5 SD of the protein, either way, in both replicates (recomputed)
Summary of the method: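 K562 cells at 2×10^6 cells/mL were given 10 μM compound for 30 min. Aliquots then went through 3 min of heating across 48°C-58°C, were pooled, and were extracted in PBS with 0.5% NP-40 at 4°C, and the supernatant after 21,000xg for 90 min was quantified by TMTpro 16plex LC-MS/MS with channel sums equalised. Thermal stability relative to control samples, from duplicates, is given as log2 fold change.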

Chain of UniProt P33552 (P33552 whole entry, looked up): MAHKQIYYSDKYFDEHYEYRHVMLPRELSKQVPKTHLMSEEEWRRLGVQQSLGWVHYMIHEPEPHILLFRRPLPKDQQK
Chain of UniProt Q5T655 (Q5T655 whole entry, looked up): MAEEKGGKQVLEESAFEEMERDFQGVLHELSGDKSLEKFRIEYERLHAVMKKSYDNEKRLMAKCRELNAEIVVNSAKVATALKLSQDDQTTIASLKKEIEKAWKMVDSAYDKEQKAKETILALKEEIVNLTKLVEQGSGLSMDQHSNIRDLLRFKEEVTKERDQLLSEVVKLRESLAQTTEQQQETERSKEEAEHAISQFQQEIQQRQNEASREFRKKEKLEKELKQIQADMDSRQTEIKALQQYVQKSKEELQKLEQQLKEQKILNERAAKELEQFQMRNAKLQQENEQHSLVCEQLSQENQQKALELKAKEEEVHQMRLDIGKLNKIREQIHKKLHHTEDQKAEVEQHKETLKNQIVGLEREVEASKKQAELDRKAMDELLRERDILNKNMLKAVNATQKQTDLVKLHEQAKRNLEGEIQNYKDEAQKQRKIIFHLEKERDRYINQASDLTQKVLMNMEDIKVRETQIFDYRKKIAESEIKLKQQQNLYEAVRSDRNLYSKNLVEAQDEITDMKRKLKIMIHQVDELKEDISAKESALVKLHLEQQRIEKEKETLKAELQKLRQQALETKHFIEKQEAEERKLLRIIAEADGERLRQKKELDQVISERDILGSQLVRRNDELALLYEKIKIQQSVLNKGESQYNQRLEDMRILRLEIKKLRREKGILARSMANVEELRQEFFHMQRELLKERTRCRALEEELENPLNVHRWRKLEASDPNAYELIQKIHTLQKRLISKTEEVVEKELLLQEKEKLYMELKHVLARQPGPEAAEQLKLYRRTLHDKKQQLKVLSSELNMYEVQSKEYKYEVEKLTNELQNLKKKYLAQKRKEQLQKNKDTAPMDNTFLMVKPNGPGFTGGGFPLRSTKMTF
Chain of UniProt Q13286 (Q13286 whole entry, looked up): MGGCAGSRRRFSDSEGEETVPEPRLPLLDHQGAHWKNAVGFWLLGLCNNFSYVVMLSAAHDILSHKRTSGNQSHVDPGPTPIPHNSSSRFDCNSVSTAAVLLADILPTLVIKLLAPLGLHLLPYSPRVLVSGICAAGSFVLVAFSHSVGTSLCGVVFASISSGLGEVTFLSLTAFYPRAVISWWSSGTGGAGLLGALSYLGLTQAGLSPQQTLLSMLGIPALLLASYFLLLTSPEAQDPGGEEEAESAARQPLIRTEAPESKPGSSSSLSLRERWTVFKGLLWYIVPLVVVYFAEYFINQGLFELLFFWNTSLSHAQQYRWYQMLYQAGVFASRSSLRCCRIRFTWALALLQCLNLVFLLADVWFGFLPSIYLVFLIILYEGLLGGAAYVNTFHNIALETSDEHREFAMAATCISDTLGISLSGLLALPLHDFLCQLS
Chain of UniProt Q6UUV7 (Q6UUV7 whole entry, looked up): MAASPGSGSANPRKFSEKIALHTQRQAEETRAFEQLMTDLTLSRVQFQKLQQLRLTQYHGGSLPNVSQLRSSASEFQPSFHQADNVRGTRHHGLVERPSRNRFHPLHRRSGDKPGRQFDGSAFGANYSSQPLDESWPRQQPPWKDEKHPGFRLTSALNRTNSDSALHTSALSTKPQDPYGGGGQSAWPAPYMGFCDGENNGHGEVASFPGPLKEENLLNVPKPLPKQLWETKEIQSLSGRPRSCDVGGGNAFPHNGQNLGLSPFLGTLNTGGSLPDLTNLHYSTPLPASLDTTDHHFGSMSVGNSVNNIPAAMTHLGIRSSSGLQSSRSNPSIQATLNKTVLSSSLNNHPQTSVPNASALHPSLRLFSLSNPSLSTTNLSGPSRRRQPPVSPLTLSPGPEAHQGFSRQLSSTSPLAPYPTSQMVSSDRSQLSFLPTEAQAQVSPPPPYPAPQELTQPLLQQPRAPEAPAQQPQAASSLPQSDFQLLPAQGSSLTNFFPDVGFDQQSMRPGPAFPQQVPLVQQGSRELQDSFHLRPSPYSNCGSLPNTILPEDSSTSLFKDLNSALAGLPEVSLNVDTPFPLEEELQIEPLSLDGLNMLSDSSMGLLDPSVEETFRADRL
Chain of UniProt Q8N4S0 (Q8N4S0 whole entry, looked up): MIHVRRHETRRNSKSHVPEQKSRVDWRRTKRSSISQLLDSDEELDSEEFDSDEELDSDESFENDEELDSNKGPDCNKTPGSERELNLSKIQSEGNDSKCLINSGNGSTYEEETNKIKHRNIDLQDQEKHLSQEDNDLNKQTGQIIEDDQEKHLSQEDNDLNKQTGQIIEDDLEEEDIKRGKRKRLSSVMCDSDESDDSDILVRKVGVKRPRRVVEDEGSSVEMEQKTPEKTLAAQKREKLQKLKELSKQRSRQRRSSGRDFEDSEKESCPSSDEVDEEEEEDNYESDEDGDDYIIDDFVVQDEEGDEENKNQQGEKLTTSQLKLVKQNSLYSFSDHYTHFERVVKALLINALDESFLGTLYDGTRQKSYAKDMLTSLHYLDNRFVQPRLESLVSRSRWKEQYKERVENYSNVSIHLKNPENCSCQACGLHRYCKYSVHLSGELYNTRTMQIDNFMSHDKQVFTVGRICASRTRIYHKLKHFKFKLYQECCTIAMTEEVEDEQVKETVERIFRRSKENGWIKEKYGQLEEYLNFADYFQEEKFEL
Chain of UniProt P51911 (P51911 whole entry, looked up): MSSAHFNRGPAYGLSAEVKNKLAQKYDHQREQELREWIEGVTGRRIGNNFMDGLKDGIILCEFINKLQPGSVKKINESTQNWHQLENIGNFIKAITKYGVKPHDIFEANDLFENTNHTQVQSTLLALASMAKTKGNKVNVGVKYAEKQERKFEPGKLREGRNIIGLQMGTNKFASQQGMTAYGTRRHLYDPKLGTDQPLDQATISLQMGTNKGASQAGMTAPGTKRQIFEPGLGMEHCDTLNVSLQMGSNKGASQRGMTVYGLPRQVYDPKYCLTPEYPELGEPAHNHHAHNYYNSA
Chain of UniProt Q9UHN6 (Q9UHN6 whole entry, looked up): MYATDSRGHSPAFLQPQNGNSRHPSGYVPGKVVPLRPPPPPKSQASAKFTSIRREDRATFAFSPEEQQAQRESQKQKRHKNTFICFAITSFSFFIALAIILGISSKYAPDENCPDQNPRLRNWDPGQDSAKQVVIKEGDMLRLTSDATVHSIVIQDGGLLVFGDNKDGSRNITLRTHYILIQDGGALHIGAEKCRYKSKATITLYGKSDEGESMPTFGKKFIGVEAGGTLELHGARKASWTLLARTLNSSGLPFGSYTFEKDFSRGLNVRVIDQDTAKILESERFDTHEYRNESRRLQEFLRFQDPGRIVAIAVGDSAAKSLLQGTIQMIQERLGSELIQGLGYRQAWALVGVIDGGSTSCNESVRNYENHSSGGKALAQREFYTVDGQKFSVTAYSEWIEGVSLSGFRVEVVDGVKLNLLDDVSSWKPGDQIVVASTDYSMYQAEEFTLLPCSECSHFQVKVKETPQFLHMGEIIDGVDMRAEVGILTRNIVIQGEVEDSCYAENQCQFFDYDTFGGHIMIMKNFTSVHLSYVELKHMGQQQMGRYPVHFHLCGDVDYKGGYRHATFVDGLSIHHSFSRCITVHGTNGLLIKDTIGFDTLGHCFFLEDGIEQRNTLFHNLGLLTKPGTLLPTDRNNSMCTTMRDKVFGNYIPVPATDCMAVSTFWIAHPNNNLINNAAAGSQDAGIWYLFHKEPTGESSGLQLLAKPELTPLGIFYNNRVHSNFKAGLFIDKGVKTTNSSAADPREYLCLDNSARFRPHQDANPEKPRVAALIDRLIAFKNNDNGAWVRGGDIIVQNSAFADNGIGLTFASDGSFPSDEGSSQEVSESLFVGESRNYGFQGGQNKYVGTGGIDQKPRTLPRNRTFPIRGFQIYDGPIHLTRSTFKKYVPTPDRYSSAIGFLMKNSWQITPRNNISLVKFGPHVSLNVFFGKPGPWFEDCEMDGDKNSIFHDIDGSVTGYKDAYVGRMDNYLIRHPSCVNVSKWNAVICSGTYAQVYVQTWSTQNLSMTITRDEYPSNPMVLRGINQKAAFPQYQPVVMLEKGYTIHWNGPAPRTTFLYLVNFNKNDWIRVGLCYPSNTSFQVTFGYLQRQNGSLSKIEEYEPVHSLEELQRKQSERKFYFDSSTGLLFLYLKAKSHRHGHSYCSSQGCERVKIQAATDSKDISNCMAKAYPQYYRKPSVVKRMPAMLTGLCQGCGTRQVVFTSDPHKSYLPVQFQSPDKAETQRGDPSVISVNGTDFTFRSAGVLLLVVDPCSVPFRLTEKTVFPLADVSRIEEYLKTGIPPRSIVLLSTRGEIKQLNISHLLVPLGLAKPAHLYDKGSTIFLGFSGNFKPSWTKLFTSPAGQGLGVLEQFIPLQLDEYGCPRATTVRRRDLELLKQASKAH
Chain of UniProt P48729 (P48729 whole entry, looked up): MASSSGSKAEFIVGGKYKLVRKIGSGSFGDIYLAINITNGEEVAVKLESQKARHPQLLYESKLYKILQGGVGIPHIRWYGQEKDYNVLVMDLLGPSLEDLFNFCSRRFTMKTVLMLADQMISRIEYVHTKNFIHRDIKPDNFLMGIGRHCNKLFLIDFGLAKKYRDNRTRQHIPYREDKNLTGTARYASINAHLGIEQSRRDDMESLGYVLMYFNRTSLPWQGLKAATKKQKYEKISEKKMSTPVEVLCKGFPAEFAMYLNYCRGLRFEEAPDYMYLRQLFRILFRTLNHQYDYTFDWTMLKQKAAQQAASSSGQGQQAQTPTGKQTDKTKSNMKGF
Chain of UniProt P30281 (P30281 whole entry, looked up): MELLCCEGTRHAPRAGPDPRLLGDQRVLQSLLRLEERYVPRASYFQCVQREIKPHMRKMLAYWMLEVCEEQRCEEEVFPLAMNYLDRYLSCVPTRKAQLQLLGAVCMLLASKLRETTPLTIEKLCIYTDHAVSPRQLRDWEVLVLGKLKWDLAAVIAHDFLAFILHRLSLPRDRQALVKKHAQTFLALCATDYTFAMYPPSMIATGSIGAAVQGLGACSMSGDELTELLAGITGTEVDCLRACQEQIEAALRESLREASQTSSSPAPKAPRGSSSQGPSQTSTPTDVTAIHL
Chain of UniProt A8MTT3 (A8MTT3 whole entry, looked up): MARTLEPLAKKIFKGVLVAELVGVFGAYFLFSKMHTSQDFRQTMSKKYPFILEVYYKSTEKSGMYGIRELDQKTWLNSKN

Target | log2 fold change
CORO2A (UniProt Q92828) | -0.005
CLN3 (UniProt Q13286) | 0.1
CLASP2 (UniProt O75122) | 0.045
CCDC82 (UniProt Q8N4S0) | 0.01
CNN1 (UniProt P51911) | 0.049
CEBPZOS (UniProt A8MTT3) | -0.044
CNRIP1 (UniProt Q96F85) | -0.075
COMMD3-BMI1 (UniProt R4GMX3) | 0.435
CEMIP2 (UniProt Q9UHN6) | 0.033
CLN8 (UniProt Q9UBY8) | 0.003
CCND3 (UniProt P30281) | 0.026
CKS2 (UniProt P33552) | -0.047
CNOT4 isoform 9 (UniProt O95628) | -0.019
CFAP58 (UniProt Q5T655) | -0.108
C5orf30 (UniProt Q96GV9) | 0.152
CFAP47 (UniProt Q6ZTR5) | 0.047
CRTC3 (UniProt Q6UUV7) | -0.302
CSNK1A1 isoform 3 (UniProt P48729) | 0.165
CDC25B isoform 4 (UniProt P30305) | 0.022
CCNT2 (UniProt O60583) | 0.08
